Compound in the experiment: C#CCNC(=O)CCSSCCC(=O)NCCc1ccc(C=O)c(C=O)c1
Briefly: lysine labeling ratio R10:1 (500 µM / 50 µM probe), SILAC-ABPP in living cells; higher = lower intrinsic lysine reactivity toward the probe, active = 2 or less. The note with it: HeLa; probe concentrations 500 vs 50 µM. The protocol:
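Living HeLa cells (SILAC light/heavy) in PBS at room temperature were labeled with 50 µM versus 500 µM of the lysine-reactive, reductant-cleavable probe OPA-S-S-alkyne (SILAC labeling time not stated). Probe-modified peptides were CuAAC-biotinylated, captured on neutravidin and eluted with DTT/IAA, then quantified by LC-MS/MS. R = median peptide ratio per lysine (500/50 µM), combined over 3 forward and 3 reverse SILAC replicates. Ratios are capped at 20; R < 2 = hyper-reactive.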
UniProt Q15149, sequence (Q15149 whole entry): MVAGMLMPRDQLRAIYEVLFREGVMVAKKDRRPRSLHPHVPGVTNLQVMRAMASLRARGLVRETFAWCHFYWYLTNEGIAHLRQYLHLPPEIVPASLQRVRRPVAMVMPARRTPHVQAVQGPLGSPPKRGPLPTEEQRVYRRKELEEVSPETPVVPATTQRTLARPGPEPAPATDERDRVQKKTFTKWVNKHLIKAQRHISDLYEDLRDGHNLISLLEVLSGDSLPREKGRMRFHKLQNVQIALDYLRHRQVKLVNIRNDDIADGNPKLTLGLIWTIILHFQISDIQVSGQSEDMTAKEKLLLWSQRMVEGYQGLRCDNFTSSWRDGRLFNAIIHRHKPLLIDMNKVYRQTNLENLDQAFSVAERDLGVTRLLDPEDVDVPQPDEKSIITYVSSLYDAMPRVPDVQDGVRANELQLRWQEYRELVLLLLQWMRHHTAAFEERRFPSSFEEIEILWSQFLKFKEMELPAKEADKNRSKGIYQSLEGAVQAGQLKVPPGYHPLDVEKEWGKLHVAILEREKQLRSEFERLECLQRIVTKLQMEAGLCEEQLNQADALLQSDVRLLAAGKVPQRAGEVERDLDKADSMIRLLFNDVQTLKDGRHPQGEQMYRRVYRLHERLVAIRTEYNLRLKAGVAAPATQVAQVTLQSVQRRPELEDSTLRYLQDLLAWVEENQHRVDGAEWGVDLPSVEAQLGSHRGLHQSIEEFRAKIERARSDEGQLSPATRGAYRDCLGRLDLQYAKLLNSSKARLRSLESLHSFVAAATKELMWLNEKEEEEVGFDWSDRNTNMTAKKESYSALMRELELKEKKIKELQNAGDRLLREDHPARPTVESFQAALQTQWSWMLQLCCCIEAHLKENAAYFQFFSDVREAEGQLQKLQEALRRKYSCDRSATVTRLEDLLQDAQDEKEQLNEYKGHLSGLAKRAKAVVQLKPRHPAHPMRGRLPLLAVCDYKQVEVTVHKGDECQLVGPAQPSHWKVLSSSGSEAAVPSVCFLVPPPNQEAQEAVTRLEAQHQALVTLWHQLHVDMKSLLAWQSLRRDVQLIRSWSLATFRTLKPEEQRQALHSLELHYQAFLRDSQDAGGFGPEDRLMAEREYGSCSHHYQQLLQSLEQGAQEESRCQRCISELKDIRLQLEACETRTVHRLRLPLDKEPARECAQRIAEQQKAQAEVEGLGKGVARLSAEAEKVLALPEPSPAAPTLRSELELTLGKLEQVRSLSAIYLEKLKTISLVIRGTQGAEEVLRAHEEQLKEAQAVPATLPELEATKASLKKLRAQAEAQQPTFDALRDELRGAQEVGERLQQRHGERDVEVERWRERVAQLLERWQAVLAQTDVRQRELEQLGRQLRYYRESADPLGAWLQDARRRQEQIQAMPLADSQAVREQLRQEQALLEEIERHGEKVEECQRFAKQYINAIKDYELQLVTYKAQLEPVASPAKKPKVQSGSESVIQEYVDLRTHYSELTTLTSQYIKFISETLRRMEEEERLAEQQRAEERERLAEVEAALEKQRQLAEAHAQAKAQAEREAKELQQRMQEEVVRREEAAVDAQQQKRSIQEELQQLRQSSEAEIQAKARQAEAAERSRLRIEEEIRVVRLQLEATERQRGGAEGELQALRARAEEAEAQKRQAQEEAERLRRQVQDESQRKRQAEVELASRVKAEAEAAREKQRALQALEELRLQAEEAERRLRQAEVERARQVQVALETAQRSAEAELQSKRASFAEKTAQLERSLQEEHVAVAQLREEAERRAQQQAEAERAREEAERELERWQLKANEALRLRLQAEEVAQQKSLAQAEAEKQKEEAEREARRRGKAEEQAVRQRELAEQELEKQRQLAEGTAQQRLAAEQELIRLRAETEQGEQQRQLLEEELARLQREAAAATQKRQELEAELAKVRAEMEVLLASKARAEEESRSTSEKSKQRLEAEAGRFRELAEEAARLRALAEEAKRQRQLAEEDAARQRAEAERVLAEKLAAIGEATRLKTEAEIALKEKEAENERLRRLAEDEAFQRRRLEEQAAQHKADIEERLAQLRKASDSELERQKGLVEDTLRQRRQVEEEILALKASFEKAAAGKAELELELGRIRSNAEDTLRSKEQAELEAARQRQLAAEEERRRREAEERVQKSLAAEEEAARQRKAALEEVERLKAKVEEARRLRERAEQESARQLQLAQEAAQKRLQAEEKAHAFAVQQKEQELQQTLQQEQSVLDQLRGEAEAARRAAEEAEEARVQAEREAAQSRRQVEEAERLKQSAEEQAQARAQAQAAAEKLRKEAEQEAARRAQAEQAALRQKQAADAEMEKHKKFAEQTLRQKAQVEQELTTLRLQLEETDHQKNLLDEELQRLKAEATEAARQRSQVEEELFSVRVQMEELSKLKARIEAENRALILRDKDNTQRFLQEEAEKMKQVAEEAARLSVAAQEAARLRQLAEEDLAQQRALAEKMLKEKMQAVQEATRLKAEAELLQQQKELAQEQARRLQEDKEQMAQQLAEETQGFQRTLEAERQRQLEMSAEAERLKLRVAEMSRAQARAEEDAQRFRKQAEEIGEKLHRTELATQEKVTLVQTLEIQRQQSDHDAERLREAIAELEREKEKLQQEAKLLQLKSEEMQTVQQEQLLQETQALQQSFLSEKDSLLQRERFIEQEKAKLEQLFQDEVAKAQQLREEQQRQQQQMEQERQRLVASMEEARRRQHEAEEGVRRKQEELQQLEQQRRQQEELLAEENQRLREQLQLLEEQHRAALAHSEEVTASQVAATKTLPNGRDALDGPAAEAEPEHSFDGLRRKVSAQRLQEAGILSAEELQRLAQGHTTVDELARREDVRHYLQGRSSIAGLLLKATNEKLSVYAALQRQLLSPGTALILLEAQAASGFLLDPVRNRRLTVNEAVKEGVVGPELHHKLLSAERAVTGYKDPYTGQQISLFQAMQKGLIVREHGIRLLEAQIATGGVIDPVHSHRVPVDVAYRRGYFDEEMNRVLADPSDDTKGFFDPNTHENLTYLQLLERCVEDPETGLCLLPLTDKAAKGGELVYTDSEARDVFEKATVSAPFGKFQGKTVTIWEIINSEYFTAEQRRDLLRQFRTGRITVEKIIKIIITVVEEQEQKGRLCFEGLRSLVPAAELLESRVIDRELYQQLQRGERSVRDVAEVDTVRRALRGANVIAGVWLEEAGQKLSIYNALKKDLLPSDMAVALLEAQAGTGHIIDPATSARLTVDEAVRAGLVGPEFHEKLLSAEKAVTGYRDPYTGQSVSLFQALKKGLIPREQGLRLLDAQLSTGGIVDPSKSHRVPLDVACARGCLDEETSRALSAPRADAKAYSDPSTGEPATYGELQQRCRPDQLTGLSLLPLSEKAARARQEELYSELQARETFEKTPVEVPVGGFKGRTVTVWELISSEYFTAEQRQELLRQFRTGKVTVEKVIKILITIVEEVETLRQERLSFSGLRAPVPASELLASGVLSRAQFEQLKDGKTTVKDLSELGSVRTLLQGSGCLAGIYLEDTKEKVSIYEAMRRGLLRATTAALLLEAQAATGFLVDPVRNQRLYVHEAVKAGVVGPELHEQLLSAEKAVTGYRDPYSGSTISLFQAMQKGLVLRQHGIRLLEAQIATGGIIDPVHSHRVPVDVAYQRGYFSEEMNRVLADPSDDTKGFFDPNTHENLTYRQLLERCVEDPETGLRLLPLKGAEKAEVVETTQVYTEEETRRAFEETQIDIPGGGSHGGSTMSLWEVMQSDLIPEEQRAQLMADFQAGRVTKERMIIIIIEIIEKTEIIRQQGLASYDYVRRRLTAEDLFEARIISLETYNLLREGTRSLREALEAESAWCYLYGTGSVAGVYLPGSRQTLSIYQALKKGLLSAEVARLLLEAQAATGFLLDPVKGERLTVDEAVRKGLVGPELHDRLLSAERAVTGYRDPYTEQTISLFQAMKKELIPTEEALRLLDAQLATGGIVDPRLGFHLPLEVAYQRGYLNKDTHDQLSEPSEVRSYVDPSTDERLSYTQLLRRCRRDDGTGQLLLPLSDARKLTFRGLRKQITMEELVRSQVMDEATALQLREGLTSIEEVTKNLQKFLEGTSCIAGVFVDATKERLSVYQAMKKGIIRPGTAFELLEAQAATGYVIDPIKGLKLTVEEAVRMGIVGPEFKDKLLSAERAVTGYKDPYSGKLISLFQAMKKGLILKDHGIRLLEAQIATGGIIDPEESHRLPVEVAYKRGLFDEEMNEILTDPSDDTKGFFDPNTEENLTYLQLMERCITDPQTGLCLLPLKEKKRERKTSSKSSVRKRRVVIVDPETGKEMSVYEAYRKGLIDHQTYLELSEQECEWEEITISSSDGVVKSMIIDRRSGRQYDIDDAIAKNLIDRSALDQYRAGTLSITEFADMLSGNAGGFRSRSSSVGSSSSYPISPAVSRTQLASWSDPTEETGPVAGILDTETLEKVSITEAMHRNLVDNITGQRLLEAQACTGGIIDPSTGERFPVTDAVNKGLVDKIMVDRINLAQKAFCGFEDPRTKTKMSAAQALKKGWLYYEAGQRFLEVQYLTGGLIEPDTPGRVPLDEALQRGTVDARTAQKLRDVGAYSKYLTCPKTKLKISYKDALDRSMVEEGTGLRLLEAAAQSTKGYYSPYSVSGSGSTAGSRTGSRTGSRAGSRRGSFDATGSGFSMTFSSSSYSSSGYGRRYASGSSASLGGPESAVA
UniProt P32970, sequence (P32970 whole entry): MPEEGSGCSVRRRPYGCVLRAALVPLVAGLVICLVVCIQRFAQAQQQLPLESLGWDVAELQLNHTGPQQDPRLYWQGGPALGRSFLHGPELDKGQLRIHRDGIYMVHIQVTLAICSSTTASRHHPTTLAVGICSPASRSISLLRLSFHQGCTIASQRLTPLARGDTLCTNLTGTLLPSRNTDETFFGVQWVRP
UniProt Q14165, sequence (Q14165 whole entry): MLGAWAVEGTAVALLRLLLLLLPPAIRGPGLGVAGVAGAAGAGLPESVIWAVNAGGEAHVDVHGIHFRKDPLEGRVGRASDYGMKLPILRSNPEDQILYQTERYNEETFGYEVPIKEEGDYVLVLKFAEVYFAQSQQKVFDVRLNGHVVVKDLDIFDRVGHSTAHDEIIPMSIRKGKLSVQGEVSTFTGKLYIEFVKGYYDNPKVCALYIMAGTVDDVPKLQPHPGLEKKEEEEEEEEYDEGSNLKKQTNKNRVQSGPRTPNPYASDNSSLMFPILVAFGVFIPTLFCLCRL
Regarding “ITGAV (lysine site: K233) (UniProt P06756)”, the “lysine labeling ratio R10:1” value is 2.51 (inactive).

Turning to “VIM (lysine site: K445) (UniProt P08670)”, the “lysine labeling ratio R10:1” value is 10.9 (inactive).

Take “ATRN (lysine site: K1133) (UniProt O75882)”: the “lysine labeling ratio R10:1” value is 1.81 (active).

As for “MLEC (lysine site: K85) (UniProt Q14165)”, the “lysine labeling ratio R10:1” value is 2.36 (inactive).

In the case of “TPM4 (lysine site: K13) (UniProt P67936)”, the “lysine labeling ratio R10:1” value is 3.28 (inactive).

In the case of UniProt Q6NZI2 (lysine site: K260), the “lysine labeling ratio R10:1” value is 4.28 (inactive).

For UniProt Q9NYQ7 (lysine site: K548), the “lysine labeling ratio R10:1” value is 1.02 (active).

With UniProt P60842 (lysine site: K54), the “lysine labeling ratio R10:1” value is 1.77 (active).

With “MYH10 (lysine site: K1782) (UniProt P35580)”, the “lysine labeling ratio R10:1” value is 1.76 (active).

Consider “ITGB1 (lysine site: K91) (UniProt P05556)”, for which the “lysine labeling ratio R10:1” value is 1.53 (active).

Regarding “EZR (lysine site: K162) (UniProt P15311)”, the “lysine labeling ratio R10:1” value is 0.7 (active).

As to UniProt Q15149 (lysine site: K2452), the “lysine labeling ratio R10:1” value was 3.75 (inactive).

Take “HSPA8 (lysine site: K246) (UniProt P11142)”: the “lysine labeling ratio R10:1” value is 1.78 (active).

On to UniProt Q15149 (lysine site: K195), for which the “lysine labeling ratio R10:1” value was 4.55 (inactive).

Take “LMAN1 (lysine site: K346) (UniProt P49257)”: the “lysine labeling ratio R10:1” value was 9.39 (inactive).

For “B2M (lysine site: K111) (UniProt P61769)”, the “lysine labeling ratio R10:1” value is 15.6 (inactive).

Regarding “SEMA3C (lysine site: K106) (UniProt Q99985)”, the “lysine labeling ratio R10:1” value is 0.653 (active).

For the target “SLC4A7 (lysine site: K890) (UniProt Q9Y6M7)”, the “lysine labeling ratio R10:1” value is 4.29 (inactive).

With “HNRNPA1 (lysine site: K8) (UniProt P09651)”, the “lysine labeling ratio R10:1” value was 4.27 (inactive).

In the case of “L1CAM (lysine site: K62) (UniProt P32004)”, the “lysine labeling ratio R10:1” value is 2.25 (inactive).

In the case of “TNFRSF10A (lysine site: K191) (UniProt O00220)”, the “lysine labeling ratio R10:1” value is 6.6 (inactive).

On to “RPL5 (lysine site: K48) (UniProt P46777)”, for which the “lysine labeling ratio R10:1” value is 1.91 (active).

Take “GPRC5A (lysine site: K16) (UniProt Q8NFJ5)”: the “lysine labeling ratio R10:1” value was 6.52 (inactive).

On to “PDCD6IP (lysine site: K640) (UniProt Q8WUM4)”, for which the “lysine labeling ratio R10:1” value was 0.892 (active).

With UniProt P02533 (lysine site: K251), the “lysine labeling ratio R10:1” value is 5.36 (inactive).

On to “HEG1 (lysine site: K1178) (UniProt Q9ULI3)”, for which the “lysine labeling ratio R10:1” value is 4.55 (inactive).

On to “IL6ST (lysine site: K335) (UniProt P40189)”, for which the “lysine labeling ratio R10:1” value was 0.692 (active).

In the case of “PIEZO1 (lysine site: K2372) (UniProt Q92508)”, the “lysine labeling ratio R10:1” value was 1.09 (active).

For “PLS3 (lysine site: K91) (UniProt P13797)”, the “lysine labeling ratio R10:1” value was 2.1 (inactive).

For “CD70 (lysine site: K93) (UniProt P32970)”, the “lysine labeling ratio R10:1” value is 3.66 (inactive).

On to “XRCC6 (lysine site: K114) (UniProt P12956)”, for which the “lysine labeling ratio R10:1” value was 2.12 (inactive).

On to “ANTXR1 (lysine site: K94) (UniProt Q9H6X2)”, for which the “lysine labeling ratio R10:1” value is 2.11 (inactive).

Take “LAMB2 (lysine site: K1720) (UniProt P55268)”: the “lysine labeling ratio R10:1” value is 5.02 (inactive).

As to UniProt P62269 (lysine site: K47), the “lysine labeling ratio R10:1” value is 1.41 (active).

As for “FBLN1 (lysine site: K649) (UniProt P23142)”, the “lysine labeling ratio R10:1” value was 2.26 (inactive).

Take “L1CAM (lysine site: K530) (UniProt P32004)”: the “lysine labeling ratio R10:1” value was 7.51 (inactive).

On to “HSPA8 (lysine site: K319) (UniProt P11142)”, for which the “lysine labeling ratio R10:1” value was 4.74 (inactive).

In the case of “SEMA3C (lysine site: K391) (UniProt Q99985)”, the “lysine labeling ratio R10:1” value was 4.13 (inactive).

With “HSPD1 (lysine site: K130) (UniProt P10809)”, the “lysine labeling ratio R10:1” value was 4.23 (inactive).

For “HNRNPC (lysine site: K170) (UniProt P07910)”, the “lysine labeling ratio R10:1” value is 2.35 (inactive).

These data come from the supplement of paper PMC11001985.
